Measurements taken from PubChem BioAssay (NCI).
About 83,000 compounds went through this panel and 20% of them were active in at least one assay; those are over-represented in the sample as a whole.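 Compound tested at a single concentration for 48 hours in 96-well plates; a percent growth value below 10 was scored as active.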 Activity calls are given as the source filed them.

Legend:
Assay in all cases: NCI-60 one-dose screen, 48 h (100 = growth as untreated, 0 = no growth, -100 = all killed)
Conditions in all cases: 10 µM unless noted
[1] = test system: NCI-H23 lung
[2] = test system: NCI-H226 lung
[3] = test system: NCI-H322M lung
[4] = test system: HOP-62 NSCLC
[5] = test system: NCI-H460 lung
[6] = test system: HOP-92 NSCLC
[7] = test system: NCI-H522 lung
[8] = test system: A549/ATCC NSCLC
[9] = test system: 786-0 renal
[10] = test system: COLO 205 colon

Measured: growth

CS(=O)(=O)c1nccc(-c2c(-c3cccc(OCc4ccc(Cl)c(C(F)(F)F)c4)c3)nc3sccn23)n1
inactive: [1] 39.4% | [2] 23.6% | [3] 86.1% | [4] 32% | [5] 55.6% | [6] 73.9% | [7] 80.1% | [8] 106% | [9] 106% | [10] 105%

O=C(CCCCCCN1CC(=O)N2[C@@H](c3ccc(Cl)s3)c3[nH]c4ccccc4c3C[C@H]2C1=O)NO
active: [7] 3.19%
inactive: [1] 41.1% | [2] 68.6% | [3] 46% | [4] 61.5% | [5] 39.4% | [6] 34.6% | [8] 73.4% | [9] 81.1% | [10] 54%

C#Cc1nc(/C=C/CCCCCCC(=O)NO)cs1
active: [1] -34.2% | [6] -52.3% | [7] -61.4% | [9] -87.8%
inactive: [2] 87.6% | [3] 85.2% | [4] 73.4% | [5] 51.8% | [8] 61.6% | [10] 81.8%

Cn1cc(-c2cc3ncnc(Nc4ccc(CC(=O)Nc5nc(C(C)(C)C)cs5)cc4)c3s2)cn1
inactive: [1] 47.5% | [2] 32.9% | [3] 43.8% | [4] 93.1% | [5] 54.3% | [6] 85% | [7] 36.9% | [8] 46.4% | [9] 34.4% | [10] 65.8%

NC(=O)c1ncn2c(=O)n(CCF)nnc12
inactive: [1] 94.5% | [2] 68.5% | [3] 78% | [4] 53.5% | [5] 54.9% | [6] 99.3% | [7] 82.7% | [8] 99% | [9] 61.3% | [10] 57.4%

O=C(CSc1nc2ccccc2c(=O)n1-c1ccccc1)Nc1ccc(S(=O)(=O)Nc2nccs2)cc1
inactive: [1] 86.1% | [2] 73.6% | [3] 77% | [4] 80.4% | [5] 85.2% | [6] 89.4% | [7] 26.7% | [8] 84.4% | [9] 66.1% | [10] 103%

Cn1cc(-c2nnc(N)nc2-c2c[nH]c3ccc(Br)cc23)c2cc(Br)ccc21
inactive: [1] 98.3% | [2] 112% | [3] 104% | [4] 106% | [5] 107% | [6] 111% | [7] 85.7% | [8] 104% | [9] 89.5% | [10] 116%

Cc1ccc(C)c(NC2=C(Cl)C(=O)c3nc(C)ccc3C2=O)c1
inactive: [2] 10.5% | [3] 24.2% | [5] 48.9% | [8] 31% | [10] 107%
active: [1] -38% | [4] 7.19% | [6] -13.8% | [7] -35.9% | [9] 4.67%

O=c1oc2ccc(-c3ccc(F)cc3F)cc2c(=O)n1-c1ccc(Br)cc1F
active: [6] -19.3%
inactive: [1] 60% | [2] 77.8% | [3] 71.7% | [4] 82.9% | [5] 45.9% | [7] 12.1% | [8] 84.4% | [9] 95.2% | [10] 121%

O=c1c2ccccc2cc2n1CCN=C2c1ccccc1
inactive: [1] 93.8% | [2] 96% | [3] 99.7% | [4] 116% | [5] 101% | [6] 81% | [7] 98% | [8] 102% | [9] 96.8% | [10] 103%

CN(C)CC(=O)Nc1nc(-c2cccc(NS(=O)(=O)c3cccc4c(N(C)C)cccc34)c2)cs1
inactive: [1] 75.6% | [2] 74.1% | [3] 96.2% | [4] 103% | [5] 92.4% | [6] 60.8% | [7] 76.7% | [8] 80.1% | [9] 90.5% | [10] 104%

CN(C)c1cccc2c(S(=O)(=O)Nc3cccc(-c4csc(NC(=O)CCCCCN5CCN(CCO)CC5)n4)c3)cccc12
inactive: [1] 81.3% | [2] 91.2% | [3] 88.2% | [4] 84.9% | [5] 82.6% | [6] 37.5% | [7] 84.4% | [8] 74.9% | [9] 77.5% | [10] 81.1%

CC(C)(C)OC(=O)Nc1ccc(-c2cccc(Oc3ccc4nnc(Cl)n4n3)c2)cc1
inactive: [1] 69.7% | [2] 66.4% | [3] 101% | [4] 104% | [5] 82.4% | [6] 42.3% | [7] 64.9% | [8] 85.6% | [9] 81.9% | [10] 88.5%

COc1ccc(-c2cnc(NC(=O)CCCCCCNC(=O)C(O)(O)C(F)(F)F)s2)cc1
active: [1] -9.04% | [2] 5.81% | [3] 8.73% | [4] 1.79% | [5] 0.915% | [6] -25.4% | [7] -41.4% | [8] -12.5% | [10] -70.8%
inactive: [9] 14.9%

Cn1cc(-c2nn3cc(-c4ccncc4)nc3s2)c2cc(Br)ccc21
inactive: [1] 63.1% | [2] 83.5% | [3] 81.3% | [4] 71.6% | [5] 54.9% | [7] 79.4% | [8] 66.4% | [9] 84.6% | [10] 46.5%
active: [6] -0.882%

C=C(C)[C@@H]1CC[C@]2(C(=O)NC3CCCCC3)CC[C@]3(C)[C@H](CC[C@@H]4[C@@]5(C)CC[C@H](N)C(C)(C)[C@@H]5CC[C@]43C)[C@@H]12
inactive: [1] 106% | [2] 94.2% | [3] 108% | [4] 104% | [5] 98.7% | [6] 73.1% | [7] 93.2% | [8] 91.9% | [9] 84.6% | [10] 52.9%

Cc1ccc(-c2cc3nc(C(Cl)Cl)nc(-c4ccc(S(=O)(=O)N(C)C)cc4)n3n2)cc1
inactive: [1] 90.9% | [2] 87.7% | [3] 107% | [4] 77.9% | [5] 93.5% | [6] 128% | [7] 89.7% | [8] 88.4% | [9] 97.9% | [10] 98.1%

O=C(Nc1cccc(Cl)c1)Nc1nc2cc([N+](=O)[O-])ccc2o1
inactive: [1] 38.4% | [2] 56.1% | [3] 37.4% | [4] 58% | [5] 26.5% | [7] 18.2% | [8] 44.6% | [9] 44.2% | [10] 75.1%
active: [6] -4.19%

Cc1cc(=O)[nH]c(O)c1C#N
inactive: [1] 100% | [2] 101% | [3] 98.1% | [4] 94.8% | [5] 108% | [6] 97.4% | [7] 101% | [8] 103% | [9] 103% | [10] 107%

COC(=O)N1CCN(CCNCc2ccc(NC(=O)c3ccc(C)c(C#Cc4cnc5cccnn45)c3)cc2C(F)(F)F)CC1
inactive: [1] 36.2% | [2] 31.1% | [3] 75.3% | [4] 24.9% | [5] 22.2% | [6] 12.2% | [7] 30.2% | [8] 27.9% | [9] 38.2%
active: [10] 2.48%

C/C(CC1(O)C(=O)Nc2ccccc21)=N\O (stereo not given)
inactive: [1] 101% | [2] 98% | [3] 102% | [4] 95.2% | [5] 101% | [6] 93.9% | [7] 91.3% | [8] 102% | [9] 101% | [10] 103%

CCN(CC)c1ccc(/C=N/NC(=O)c2ccc(S(N)(=O)=O)cc2)c(O)c1
inactive: [1] 20.7% | [2] 43.1% | [3] 22.1% | [4] 11.6% | [6] 53.1% | [7] 15.1% | [8] 16% | [10] 14.3%
active: [5] 4.16% | [9] 4.11%

C=C1CCc2nc(SCC(=O)O)ccc2N1
inactive: [1] 95.6% | [2] 99% | [3] 105% | [4] 103% | [5] 102% | [6] 120% | [7] 96.7% | [8] 108% | [9] 106% | [10] 107%

C#Cc1cc(C(=O)Nc2ccc(CNCCN3CCOCC3)c(C(F)(F)F)c2)ccc1C
inactive: [1] 92.2% | [2] 95.4% | [3] 98.3% | [4] 102% | [5] 101% | [6] 68.7% | [7] 89.6% | [8] 87.7% | [9] 80.7% | [10] 105%

CSc1ccc(/C(=N/N=C(N)N)c2ccc(Cl)cc2)cc1
inactive: [1] 12.6% | [2] 27% | [3] 30.1%
active: [4] 6.91% | [5] -12.7% | [6] -4.16% | [7] -41.9% | [8] 4.66% | [9] 4.8% | [10] -89.4%

CSc1ccc(/C(=N/N=C(N)N)c2ccc(F)cc2)cc1
inactive: [3] 67.5% | [4] 36.1% | [6] 33.4% | [8] 16.4% | [9] 17.7%
active: [1] -36.7% | [2] 0.244% | [5] 6.38% | [7] 8.51% | [10] -42.2%

O=C(CCl)Nc1ccc(NC(=O)c2cc(Cl)ccc2O)c(Cl)c1
inactive: [1] 29% | [2] 59% | [3] 96% | [4] 101% | [5] 67.1% | [6] 127% | [8] 88.3% | [9] 88% | [10] 95.2%
active: [7] -22.6%
